This note sets out measurements from the supplement of paper PMC11624193, “Coupling cellular drug-target engagement to downstream pharmacology with CeTEAM” (Nature Communications, 2024).

Where a name gives a salt, the structure may show the parent alone.

PARP1 L713F-nLuc biosensor (HCT116), sequence (P09874 whole entry L713F, looked up): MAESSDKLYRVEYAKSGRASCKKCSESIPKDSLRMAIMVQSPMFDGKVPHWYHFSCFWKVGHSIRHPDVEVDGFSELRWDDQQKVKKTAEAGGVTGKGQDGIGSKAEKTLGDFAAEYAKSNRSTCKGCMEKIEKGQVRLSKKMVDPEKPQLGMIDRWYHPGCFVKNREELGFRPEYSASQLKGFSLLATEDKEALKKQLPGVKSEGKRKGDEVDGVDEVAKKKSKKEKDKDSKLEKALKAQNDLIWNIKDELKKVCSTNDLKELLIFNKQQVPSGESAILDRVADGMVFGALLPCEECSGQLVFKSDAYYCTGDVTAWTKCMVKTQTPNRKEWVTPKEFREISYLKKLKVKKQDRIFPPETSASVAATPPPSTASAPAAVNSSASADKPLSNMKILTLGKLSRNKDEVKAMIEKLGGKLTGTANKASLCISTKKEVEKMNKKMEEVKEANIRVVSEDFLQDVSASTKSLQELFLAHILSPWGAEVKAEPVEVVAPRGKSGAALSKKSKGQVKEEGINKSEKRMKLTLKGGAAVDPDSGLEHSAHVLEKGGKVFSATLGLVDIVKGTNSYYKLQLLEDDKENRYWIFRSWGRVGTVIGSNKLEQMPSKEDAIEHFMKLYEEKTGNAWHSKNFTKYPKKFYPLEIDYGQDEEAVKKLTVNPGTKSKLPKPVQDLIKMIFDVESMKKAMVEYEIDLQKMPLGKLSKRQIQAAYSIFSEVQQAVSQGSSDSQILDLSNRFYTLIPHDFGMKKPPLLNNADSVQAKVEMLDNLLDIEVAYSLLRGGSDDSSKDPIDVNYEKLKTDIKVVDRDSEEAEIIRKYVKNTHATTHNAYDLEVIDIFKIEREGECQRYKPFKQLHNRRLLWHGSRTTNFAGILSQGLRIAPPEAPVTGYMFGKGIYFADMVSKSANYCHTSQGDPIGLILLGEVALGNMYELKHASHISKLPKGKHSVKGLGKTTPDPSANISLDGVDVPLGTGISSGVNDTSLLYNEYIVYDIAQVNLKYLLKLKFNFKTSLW

This assay has as its target PARP1 L713F-nLuc biosensor (HCT116) (UniProt P09874). In words: PARP1 L713F-nLuc/akaLuc ratio relative to DMSO control (biosensor stabilization) (fold change); higher = more PARP1 biosensor stabilization (target engagement / stabilizer), active = hit call of the paper. The note with it: stock concentration (mM; final µM = stock mM x 1): 10; 24 h.
For `COc1ccccc1S(=O)(=O)Nc1ccc2c3c(cc(-n4cnc(C)c4)nc13)C(=O)N2C`, the “PARP1 L713F-nLuc/akaLuc ratio” value was 1.04 (inactive).
For `O=C(Nc1cnn2ccc(N3CCC[C@@H]3c3cc(F)ccc3F)nc12)N1CC[C@H](O)C1` [Larotrectinib (LOXO-101) sulfate], the “PARP1 L713F-nLuc/akaLuc ratio” value was 0.817 (inactive).
The value for `NC(=O)c1cnc2[nH]ccc2c1N[C@@H]1[C@@H]2CC3C[C@H]1C[C@@](O)(C3)C2` was 0.774 (inactive); that for `COc1cc2ncnc(Nc3cccc(Cl)c3F)c2cc1OC(=O)N1CCN(C)C[C@H]1C` was 1.31 (inactive).
Under `Cc1cc(Nc2ccc(NC(=O)c3ccc(Nc4ccnc5ccccc45)cc3)cc2)nc(N)n1` stands 1.38 (inactive).
As for `NC(=O)c1ccccc1` [Benzamide], the “PARP1 L713F-nLuc/akaLuc ratio” value is 1.08 (inactive).
As to `CS(=O)(=O)c1ccc(Oc2cc(F)cc(C#N)c2)c2c1C(O)C(F)C2` (configuration not stated), the “PARP1 L713F-nLuc/akaLuc ratio” value was 0.836 (inactive).
As to `C/C(=N\NC(=O)c1cccc(S(=O)(=O)N2CCOCC2)c1)c1cc(Cl)ccc1O`, the “PARP1 L713F-nLuc/akaLuc ratio” value was 0.495 (inactive).
Under `CC(O)c1cc(C(=O)N[C@@H](C)Cn2ccc(-c3ccc(C#N)c(Cl)c3)n2)n[nH]1` (some centres not stated) [Darolutamide (ODM-201)] stands 0.613 (inactive); under `CCc1cccc(CC)c1NC(=O)N1Cc2[nH]nc(NC(=O)c3ccc(N4CCN(C)CC4)cc3)c2C1`, 0.92 (inactive); under `COc1cc2c(NC3CCN(C)CC3)nc(N3CCCN(C)CC3)nc2cc1OCCOCCN(C)C`, 1.43 (inactive).
The value for `Cc1cc(C)c(CNC(=O)c2cc(-c3ccc(N4CCN(C)CC4)nc3)cc3c2c(C)cn3C(C)C)c(=O)[nH]1` was 1.47 (inactive); that for `Cc1nc(-c2cccnc2)sc1C(=O)Nc1ccccc1-c1cn2c(CN3CCOCC3)csc2n1` was 0.883 (inactive); that for `CCC(Sc1nnc2c(n1)[nH]c1ccccc12)C(=O)N1c2ccccc2Sc2ccccc21` (configuration not stated) [Inauhzin] was 0.33 (active).
Under `Cc1ccc(=O)n(-c2ccccc2)c1` [Pirfenidone] stands 0.824 (inactive); under `CC(=O)Nc1cccc(-n2c(=O)n(C3CC3)c(=O)c3c(Nc4ccc(I)cc4F)n(C)c(=O)c(C)c32)c1`, 0.502 (inactive); under `CN1CCN(c2ccc(C(=O)Nc3ccc([C@@H]4C[C@H]4N)cc3)cc2)CC1`, 0.684 (inactive).
Turning to `CO[C@H]1C[C@@H]2CC[C@@H](C)[C@@](O)(O2)C(=O)C(=O)N2CCCC[C@H]2C(=O)O[C@H]([C@H](C)C[C@@H]2CC[C@@H](OC(=O)C(C)(CO)CO)[C@H](OC)C2)CC(=O)[C@H](C)/C=C(\C)[C@@H](O)[C@@H](OC)C(=O)[C@H](C)C[C@H](C)/C=C/C=C/C=C/1C`, the “PARP1 L713F-nLuc/akaLuc ratio” value is 0.565 (inactive).
As for `COc1cc2c(NC3CCN(C(C)C)CC3)nc(C3CCCCC3)nc2cc1OCCCN1CCCC1`, the “PARP1 L713F-nLuc/akaLuc ratio” value is 0.748 (inactive).
The value for `S=c1[nH]cnc2nc[nH]c12` [Mercaptopurine (6-MP)] was 2.51 (inactive).
The value for `O=C(NCc1ccncc1)C12CC3CC(C1)CC(c1ccc(Cl)cc1)(C3)C2` was 0.757 (inactive).
Under `CN1CCc2c(c3ccccc3n2Cc2ccc(C(=O)NO)cc2)C1` [Tubastatin A] stands 1.26 (inactive); under `CC1(C)C=Cc2cc(CCn3c4ccccc4c4ccccc43)cc(C=O)c2O1`, 1.78 (inactive).
Take `CCNC(=O)NCCSC[C@H]1O[C@@H](n2cnc3c(N)ncnc32)[C@H](O)[C@@H]1O`: the “PARP1 L713F-nLuc/akaLuc ratio” value was 0.751 (inactive).
Under `O=c1oc2cc(O)ccc2c2ccccc12` [Urolithin B] stands 0.914 (inactive).
The value for `CCN(CC)CCCC[C@H](NC(=O)[C@H](CC(C)C)NC(=O)[C@H](C)NC(=O)[C@H](Cc1ccccc1)NC(=O)c1ccc(C(C)(C)C)cc1)C(=O)N[C@@H](CO)C(=O)OC` was 1.47 (inactive).
Under `Cn1c(Nc2ccc(C(F)(F)F)cc2)nc2cc(Oc3ccnc(-c4ncc(C(F)(F)F)[nH]4)c3)ccc21` stands 0.546 (inactive); under `CCN(c1cc(-c2ccc(CN3CCOCC3)cc2)cc(C(=O)NCc2c(C)cc(C)[nH]c2=O)c1C)C1CCOCC1` [Tazemetostat], 0.962 (inactive); under `O=C1COc2c(CCNCCN(C(=O)CCNCCc3ccc(Cl)c(Cl)c3)C3CCCCC3)ccc(O)c2N1` [AZ505 (ditrifluoroacetate)], 0.634 (inactive).
For the compound `CC(C)Oc1ccc(-c2c[nH]cc2CN(C)CCN)cc1`, the “PARP1 L713F-nLuc/akaLuc ratio” value is 1.38 (inactive).
With `CC1Oc2cc(cnc2N)-c2c(nn(C)c2C#N)CN(C)C(=O)c2ccc(F)cc21` (configuration not stated), the “PARP1 L713F-nLuc/akaLuc ratio” value is 1.13 (inactive).
For the compound `O=C(O)c1ccc2c(c1)nc(NC(=O)c1ccccc1)n2CCCc1ccccc1`, the “PARP1 L713F-nLuc/akaLuc ratio” value was 1.26 (inactive).
Under `Cc1cnc(NC(=O)Nc2cc(Br)c(C)cc2OC[C@@H]2CNCCO2)cn1` stands 0.787 (inactive); under `CN(C)C[C@@H]1CCn2cc(c3ccccc32)C2=C(C(=O)NC2=O)c2cn(c3ccccc23)CCO1`, 0.636 (inactive).
Under `O=c1[nH]c(=S)[nH]c(-c2ccccc2)c1Cc1c(O)ccc2ccccc12` [Cambinol] stands 0.684 (inactive); under `Cc1ncc(Cl)cc1NCc1ccc(C(=O)N[C@@H](CC2CCCC2)C(=O)NC2CC2)s1`, 0.585 (inactive); under `C#Cc1cccc(Nc2ncnc3cc4c(cc23)OCCOCCOCCO4)c1` [Icotinib], 0.808 (inactive).
